What is called inhibition is the relative decrease from the control value, in per cent.

This passage reports inhibition results from PubChem BioAssay AID2330 (Broad Institute, 2010).

In all, about 37,000 compounds went through this assay and about 2,800 (7.6%) were called active. Inconclusive results (about 1%) are left out. Cut-off read from the data, not from the text of the source: active = inhibition above about 80%; inconclusive = no clear call, values can overlap the other calls; inactive = below that. This excerpt belongs to a sample that is enriched for actives.

The nature of the assay: NOMO-1 AML cell viability reduction, primary screen, STK33 inhibitor project, CellTiter-Glo luminescence (AID 2330). As to conditions: NOMO-1 AML viability, 72 h, active compounds read high, concentration not given here. For orientation: Cellular ATP, detected with luciferase, serves as a proxy for viable cell number.
Take `Cc1ccc(S(=O)(=O)N(C)C[C@@H]2Oc3c(NS(=O)(=O)c4ccc(F)cc4)cccc3C(=O)N([C@@H](C)CO)C[C@H]2C)cc1`: the inhibition was -7.97% (inactive).

As to `C[C@H](CO)N1C[C@H](C)[C@H](CN(C)Cc2ccc(C(=O)Nc3ccccc3N)cc2)Oc2ccc(NS(C)(=O)=O)cc2C1=O`, the inhibition is 50.3% (inactive).

For the compound `Cc1ccc(NC(=O)CSc2ncnc3sc(C)c(C)c23)cc1`, the inhibition was 11.3% (inactive). The figure for `COc1cc(OC)c(NC(=O)CSc2nnc(-c3ccncc3)n2-c2ccccc2)cc1Cl` is 37.4% (inactive); for `C[C@@H]1CN([C@@H](C)CO)C(=O)c2cccc(NC(=O)c3ccc(-c4nccs4)cc3)c2O[C@@H]1CN(C)Cc1ccncc1` it is 35.3% (inactive); for `C[C@@H]1CN([C@H](C)CO)C(=O)c2cc(NC(=O)Nc3ccc4c(c3)OCO4)ccc2O[C@@H]1CN(C)C(=O)Nc1ccc(F)cc1` it is 33.1% (inactive). The same measure for `C[C@H]1CN([C@@H](C)CO)C(=O)Cc2cc(NC(=O)Nc3ccccc3)ccc2O[C@H]1CN(C)Cc1ccncc1`: 19.2% (inactive); for `Cc1ccc(S(=O)(=O)Nc2ccc3c(c2)C(=O)N([C@@H](C)CO)C[C@@H](C)[C@H](CN(C)Cc2ccc(C(=O)O)cc2)O3)cc1`: 2.99% (inactive). With `C[C@H]1CN([C@@H](C)CO)C(=O)Cc2cc(NC(=O)Nc3cccc4ccccc34)ccc2O[C@H]1CN(C)CC1CC1`, the inhibition was 26.7% (inactive). Take `C[C@@H]1CN([C@@H](C)CO)C(=O)c2cc(NC(=O)Nc3ccccc3)ccc2O[C@H]1CN(C)S(=O)(=O)c1ccccc1`: the inhibition is -0.0629% (inactive). The same measure for `C[C@@H]1CN([C@H](C)CO)C(=O)c2cc(NC(=O)Nc3ccc4c(c3)OCO4)ccc2O[C@@H]1CN(C)Cc1ccc(C(F)(F)F)cc1`: 50.9% (inactive). As for `O=C(NCc1ccccn1)C(=O)Nc1cccc(Cl)c1Cl`, the inhibition was -11.7% (inactive). Take `C[C@@H]1CN([C@@H](C)CO)C(=O)c2cc(NC(=O)c3ccncc3)ccc2O[C@H]1CN(C)Cc1ccc(C(=O)O)cc1`: the inhibition is 19.8% (inactive). Turning to `COc1ccc(NC(=O)C(=O)NCC(=O)Nc2cccc(C(F)(F)F)c2)cc1`, the inhibition was 14% (inactive). With `C[C@H]1CN([C@@H](C)CO)C(=O)Cc2cc(NC(=O)C3CCCCC3)ccc2O[C@H]1CN(C)C(=O)Nc1ccc(C(F)(F)F)cc1`, the inhibition was 11.2% (inactive). As to `COC(=O)C(C)N(C(=O)c1ccccc1[N+](=O)[O-])c1c(C)cccc1C` (configuration not stated), the inhibition was 3.25% (inactive). For `Oc1c(Cl)cc(Cl)cc1C1Nc2cc(C(F)(F)F)ccc2-n2cccc21` (configuration not stated), the inhibition was 114% (active).

On to `COc1cc2c(cc1NC(=O)CN(C)S(=O)(=O)c1ccc(Br)cc1)oc1ccccc12`, for which the inhibition is -7.24% (inactive). The same measure for `c1ccc(-n2c(SCc3nc4ccccc4s3)nnc2-c2ccncc2)cc1`: 37.8% (inactive).

In the case of `Cc1ccc(S(=O)(=O)Nc2ccc3c(c2)C(=O)N([C@H](C)CO)C[C@H](C)[C@H](CN(C)Cc2ccc(Cl)c(Cl)c2)O3)cc1`, the inhibition is 91% (active). Regarding `C[C@H](CO)N1C[C@H](C)[C@@H](CN(C)Cc2ccc(Cl)c(Cl)c2)Oc2ccc(NS(=O)(=O)c3ccccc3)cc2C1=O`, the inhibition is 20.4% (inactive). As to `C[C@@H]1CC[C@]2(C)[C@H](CC[C@@H](O)[C@]2(C)O)[C@@]1(C)CC(=O)c1ccoc1`, the inhibition is 9.78% (inactive).

For the compound `COc1ccc(NC(=O)Nc2ccc3c(c2)C(=O)N([C@@H](C)CO)C[C@@H](C)[C@H](CN(C)Cc2ccc(Cl)c(Cl)c2)O3)cc1`, the inhibition was 39.3% (inactive).

As to `C[C@H]1CN([C@@H](C)CO)C(=O)c2cccc(NC(=O)c3ccc(-c4nccs4)cc3)c2O[C@H]1CN(C)Cc1ccc(C(=O)O)cc1`, the inhibition was 23.4% (inactive). Turning to `C[C@@H]1CN([C@@H](C)CO)C(=O)c2cc(NC(=O)Cc3ccccc3)ccc2O[C@@H]1CN(C)Cc1ccc(Oc2ccccc2)cc1`, the inhibition was 112% (active).

Consider `C[C@@H]1CN([C@@H](C)CO)C(=O)Cc2cc(NC(=O)Cc3ccccc3)ccc2O[C@@H]1CN(C)Cc1ccc(Oc2ccccc2)cc1`, for which the inhibition was 127% (active). On to `Cc1noc(C)c1NC(=O)N(C)C[C@H]1Oc2ccc(NC(=O)Nc3ccc(C(F)(F)F)cc3)cc2CC(=O)N([C@@H](C)CO)C[C@@H]1C`, for which the inhibition is 8.18% (inactive). With `CCCn1c2ccccc2c2nnc(SCC(=O)Nc3cccc4ccccc34)nc21`, the inhibition is 9.77% (inactive). In the case of `C[C@@H]1CN([C@@H](C)CO)C(=O)c2cccc(NC(=O)Nc3ccc(C(F)(F)F)cc3)c2O[C@@H]1CN(C)S(=O)(=O)c1cccs1`, the inhibition is 96.7% (active). Take `C[C@H](CO)N1C[C@H](C)[C@H](CN(C)CC2CC2)Oc2ccc(NS(=O)(=O)c3ccccc3)cc2CC1=O`: the inhibition is 20.8% (inactive).

For `C[C@H](CO)N1C[C@H](C)[C@H](CN(C)Cc2ccccc2)Oc2ccc(NC(=O)Cc3ccccc3)cc2C1=O`, the inhibition was 7.66% (inactive). Consider `O=C(CC(=O)c1ccccc1O)c1ccccc1`, for which the inhibition is 42.5% (inactive). Consider `C[C@@H]1O[C@@H](O[C@H]2[C@@H](Oc3cc(O)c4c(c3)O[C@H](c3ccc(O)cc3)CC4=O)O[C@H](CO)[C@@H](O)[C@@H]2O)[C@H](O)[C@H](O)[C@H]1O`, for which the inhibition was -11.7% (inactive). Regarding `COc1ccc(NC(=O)Nc2ccc3c(c2)C(=O)N([C@H](C)CO)C[C@H](C)[C@H](CN(C)C(=O)Nc2c(C)noc2C)OCCCC[C@@H](C)O3)cc1`, the inhibition is -10.5% (inactive). The figure for `C[C@H](CO)N1C[C@H](C)[C@@H](CN(C)Cc2ccc(C(F)(F)F)cc2)Oc2c(NC(=O)NC3CCCCC3)cccc2C1=O` is 83.9% (active). For `CNC[C@@H]1Oc2ccc(NC(=O)Nc3ccc4c(c3)OCO4)cc2C(=O)N([C@H](C)CO)C[C@@H]1C`, the inhibition is 6.4% (inactive).

For the compound `C[C@@H]1CN([C@@H](C)CO)C(=O)c2cccc(NS(=O)(=O)c3ccc(F)cc3)c2O[C@H]1CN(C)C(=O)NC1CCCCC1`, the inhibition was 4.03% (inactive). Take `C[C@@H]1CN([C@H](C)CO)C(=O)c2cccc(NS(=O)(=O)c3cn(C)cn3)c2O[C@@H]1CN(C)Cc1ccc(C(F)(F)F)cc1`: the inhibition is -20.1% (inactive). As for `O=C(O)CCCC(=O)Nc1ccc(F)cc1`, the inhibition was 13.9% (inactive). On to `Cc1noc(C)c1NC(=O)N(C)C[C@@H]1Oc2ccc(NC(=O)Nc3ccc(C(F)(F)F)cc3)cc2C(=O)N([C@H](C)CO)C[C@@H]1C`, for which the inhibition was 7.38% (inactive). In the case of `C=CCNc1nc(C)nc(OC)n1`, the inhibition is -5.74% (inactive). `O=C(c1ccccc1Br)N1CCN(c2ccc([N+](=O)[O-])c(NCc3cccnc3)c2)CC1`: the inhibition was 40.2% (inactive).
